Reference: PubChem BioAssay (NCI)
About 79,000 compounds went through this panel and 15% of them were active in at least one assay; those are over-represented in the sample as a whole. No stated cut-off is given here; in the data, active means growth inhibition above about 70%; inactive means the rest. Where a SMILES comes first, the peptide text is derived from it. [ ]: non-standard residue; d: D form. The star is where a group is joined. Cbz = O=C(OCc1ccccc1)*; Dha = C=C(N)C(=O)O

Legend:
[1] = NCI Yeast Anticancer Drug Screen. Data for the rad50 strain (AID 155);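 further: 0% = growth of vehicle-only cultures of the same strain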; details: S. cerevisiae rad50 strain growth inhibition; at 50.0 µM; hits give high values
How it was run: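 DNA repair mutant yeast, compound exposure, growth read-out; inhibition is taken relative to vehicle.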

[2] = NCI Yeast Anticancer Drug Screen. Data for the mec2-1 strain (AID 157); details: S. cerevisiae mec2-1 strain, at 50.0 µM, hits give high values
How it was run: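 Using mec2-1 yeast: add compound, measure growth, express inhibition versus vehicle-treated cultures.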

[3] = NCI Yeast Anticancer Drug Screen. Data for the sgs1 mgt1 strain (AID 161);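 further: 0% = growth of cultures given vehicle only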; details: S. cerevisiae sgs1 mgt1 strain, at 50.0 µM, hits give high values
How it was run: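 Yeast cells carrying a defined DNA-repair defect were exposed to test compounds. Growth inhibition was measured relative to vehicle-treated controls.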

[4] = NCI Yeast Anticancer Drug Screen. Data for the cln2 rad14 strain (AID 165);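 further: 0% = growth equal to vehicle treated cultures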; details: S. cerevisiae cln2 rad14 strain, at 50.0 µM, hits give high values
How it was run: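 Yeast strain cln2 rad14, bearing defects in cell cycle control and DNA repair, serves as the test system; values reflect growth inhibition compared with vehicle.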

[5] = NCI Yeast Anticancer Drug Screen. Data for the bub3 strain (AID 167); details: S. cerevisiae bub3 mutant strain, at 50.0 µM, hits give high values
How it was run: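 In this screen, a yeast mutant lacking normal mitotic checkpoint function is challenged with compound. Relative growth versus vehicle gives the inhibition value.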

[6] = NCI Yeast Anticancer Drug Screen. Data for the mlh1 rad18 strain (AID 175); details: S. cerevisiae mlh1 rad18 strain growth inhibition; at 50.0 µM; hits give high values
How it was run: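 Steps: expose repair-defective yeast to compound; measure growth; express inhibition against vehicle-treated controls.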

Measured: growth inhibition

Nc1ccc(C(=O)Nc2nccs2)cc1
inactive: [1] 8.4% | [2] 12.6% | [3] 6.8% | [4] -19.8% | [5] 14.6% | [6] 4.75%

COc1ccc2nc3c(=O)[nH]c(=O)nc-3n(CC(O)C(O)C(O)CO)c2c1 (stereo unspecified)
inactive: [1] 24.9% | [2] 6.9% | [3] 16.1% | [4] 25.3% | [5] 10.9% | [6] 34.2%

OCC1C2C=CC(O2)[C@H]1CO (stereo partly specified)
inactive: [1] 1.65% | [2] -3.75% | [3] -11.8% | [4] -27.9% | [5] -24.9% | [6] -6.95%

C=CS(=O)(=O)CCCCCCCCCCCCCC
inactive: [1] 28.1% | [2] 27.6% | [3] 28.9% | [4] 2.1% | [5] -5% | [6] 29.5%

O=C(Nc1ccccc1)c1cc([N+](=O)[O-])cc([N+](=O)[O-])c1
inactive: [1] 9.25% | [2] 16.4% | [3] 15.3% | [4] -24.6% | [5] 9.55% | [6] 0.05%

O=C(NNC(=O)c1ccc2ccccc2c1)c1ccc(F)cc1
inactive: [1] 4.05% | [2] 0.9% | [3] 3.8% | [4] 3.05% | [5] 10.2% | [6] 10.2%

Clc1ccc(C(Cl)(c2ccc(Cl)cc2)C(Cl)(Cl)Cl)cc1
inactive: [1] -14.1% | [2] -14.4% | [3] -7.4% | [4] -6.2% | [5] 32.9% | [6] 11.8%

O=C(NC1C2CC3CC(C2)CC1C3)c1ccncn1 (stereo unspecified)
inactive: [1] 25.1% | [2] 4.75% | [3] 17.8% | [4] 38% | [5] 13.2% | [6] 26.2%

C=CCc1c(Cl)nc(Cl)nc1Cl
inactive: [1] -14.8% | [2] 22.6% | [3] 10.3% | [4] -69.2% | [5] 7.1% | [6] -23.6%

COc1ccc2oc(=S)[nH]c2c1
inactive: [1] 11.8% | [2] 8.6% | [3] 54.1% | [4] 9.4% | [5] -4.45% | [6] 42.7%

CC1(C)C2CCC1(CC(=O)O)C(O)C2=O (stereo unspecified)
inactive: [1] -13.3% | [2] -23.2% | [3] -14.6% | [4] -12.6% | [5] -4.6% | [6] -5.45%

Clc1cc2nn(C3CCCCO3)nc2cc1Cl (stereo unspecified)
inactive: [1] 0.65% | [2] -12.8% | [3] -18.4% | [4] -15.9% | [5] 16.9% | [6] -44.8%

Nc1cc(C(F)(F)F)ccc1F
inactive: [1] 2.5% | [2] -13.8% | [3] -9% | [4] -5.6% | [5] 6.65% | [6] 27.4%

CC/C(=N/NC(N)=O)C1C=COC=C1
inactive: [1] -5.75% | [2] 2% | [3] -0.1% | [4] -6.8% | [5] -11.8% | [6] 1.2%

CC1CCN(C(=O)C(c2ccccc2)c2ccccc2)CC1
inactive: [1] 27% | [2] -7.05% | [3] -3.1% | [4] -18.8% | [5] 1.2% | [6] -4.75%

NNC(=O)C(=O)Nc1nccs1
inactive: [1] 0.65% | [2] 0.85% | [3] 2.05% | [4] 6.95% | [5] -5.3% | [6] -4.6%

Cc1ccc2cc(N(C)C)ccc2[n+]1C
inactive: [1] 29.9% | [2] 24.1% | [3] 39.9% | [4] 34.4% | [5] 22.2% | [6] 30.8%

Cc1ccc2c(=O)cc(-c3cccc(F)c3)[nH]c2n1
inactive: [1] -4.9% | [2] -0.9% | [3] -11% | [4] 23.9% | [5] -6.25% | [6] -16.4%

CC(=O)Oc1cc(C=O)ccc1O
inactive: [1] 0.75% | [2] 6.7% | [3] -3.3% | [4] 1.65% | [5] -7.25% | [6] -7.6%

C=C(NC(=O)C(C)NC(=O)OCc1ccccc1)C(=O)N1CCCC1C(=O)NC(C)C(=O)NC (stereo unspecified) (Cbz-A[Dha]PA-NHMe; configuration not given here)
inactive: [1] 3% | [2] -3.95% | [3] -5.05% | [4] 3.4% | [5] -4.35% | [6] -2.4%

CC[N+](C)(CC)C(Cc1ccccc1)c1ccccc1 (stereo unspecified)
inactive: [1] 1% | [2] 8.8% | [3] 24.6% | [4] 23% | [5] -5.8% | [6] 4.3%
